Experimental data taken from PMC5540273 (PLoS ONE, 2017).
“And” between values parts separate entries of the source, which are not always exact repeats. Identical values can stand only once. Like-named read-outs stand apart in the source and are kept apart here.

Assays:
MKK7 = conditions: concentration: 1 μM, replicates: in singlicate, n = 1
MKNK1 = conditions: concentration: 1 μM, replicates: in singlicate; n = 1
MKNK2 = conditions: concentration: 1 μM, replicates: in singlicate, n = 1
MLCK = tested on: T1, MLCK; conditions: concentration: 1 μM, replicates: in singlicate; n = 1
T1 construct: gene MYLK3

MLK1 = tested on: T2, MLK1; conditions: concentration: 1 μM, replicates: in singlicate; n = 1
T2 construct: gene MAP3K9

MLK2 = conditions: concentration: 1 μM, replicates: in singlicate, n = 1
MLK3 = conditions: concentration: 1 μM, replicates: in singlicate; n = 1
MRCKA = conditions: concentration: 1 μM, replicates: in singlicate, n = 1
MRCKB = tested on: T3, MRCKB; conditions: concentration: 1 μM, replicates: in singlicate, n = 1
T3 construct: gene CDC42BPB

MST1R = conditions: concentration: 1 μM, replicates: in singlicate, n = 1
MST1 = tested on: T4, MST1; conditions: concentration: 1 μM, replicates: in singlicate, n = 1
T4 construct: gene STK4

MST2 = tested on: T5, MST2; conditions: concentration: 1 μM, replicates: in singlicate; n = 1
T5 construct: gene STK3

MST3 = tested on: T6, MST3; conditions: concentration: 1 μM, replicates: in singlicate, n = 1
T6 construct: gene STK24

MST4 = conditions: concentration: 1 μM, replicates: in singlicate, n = 1
MTOR = conditions: concentration: 1 μM, replicates: in singlicate, n = 1
MUSK = conditions: concentration: 1 μM, replicates: in singlicate; n = 1
MYLK2 = conditions: concentration: 1 μM, replicates: in singlicate, n = 1
MYLK4 = conditions: concentration: 1 μM, replicates: in singlicate, n = 1
MYLK = conditions: concentration: 1 μM, replicates: in singlicate, n = 1
MYO3A = conditions: concentration: 1 μM, replicates: in singlicate, n = 1
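Note: KINOMEscan kinase panel screen.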

C[C@@H](Oc1cc(-n2cnc3ccc(NC(=O)NC(C)(C)C)cc32)sc1C(N)=O)c1ccccc1Cl [GSK346294]
%Inh (MKK7): 0% | %Inh (MKNK1): 0% | %Inh (MKNK2): 0% | %Inh (MLCK): 0% | %Inh (MLK1): 0% | %Inh (MLK2): 27% | %Inh (MLK3): 37% | %Inh (MRCKA): 12% | %Inh (MRCKB): 5% | %Inh (MST1R): 29% | %Inh (MST1): 12% | %Inh (MST2): 0% | %Inh (MST3): 13% | %Inh (MST4): 0% | %Inh (MTOR): 31% | %Inh (MUSK): 6% | %Inh (MYLK2): 0% | %Inh (MYLK4): 1% | %Inh (MYLK): 23% | %Inh (MYO3A): 35%

c1ccc(-c2n[nH]cc2-c2ccnc3ccccc23)nc1 [GW271431]
%Inh (MKK7): 0% | %Inh (MKNK1): 6% | %Inh (MKNK2): 7% | %Inh (MLCK): 10% | %Inh (MLK1): 0% | %Inh (MLK2): 0% | %Inh (MLK3): 22% | %Inh (MRCKA): 28% | %Inh (MRCKB): 13% | %Inh (MST1R): 32% | %Inh (MST1): 5% | %Inh (MST2): 13% | %Inh (MST3): 2% | %Inh (MST4): 0% | %Inh (MTOR): 9% | %Inh (MUSK): 15% | %Inh (MYLK2): 12% | %Inh (MYLK4): 24% | %Inh (MYLK): 20% | %Inh (MYO3A): 31%

O=C(NOCC1CC1)c1ccc(F)c(F)c1Nc1ccc(I)cc1Cl
%Inh (MKK7): 0% | %Inh (MKNK1): 0% | %Inh (MKNK2): 0% | %Inh (MLCK): 0% | %Inh (MLK1): 0% | %Inh (MLK2): 0% | %Inh (MLK3): 0% | %Inh (MRCKA): 0% | %Inh (MRCKB): 0% | %Inh (MST1R): 0% | %Inh (MST1): 0% | %Inh (MST2): 0% | %Inh (MST3): 4% | %Inh (MST4): 0% | %Inh (MTOR): 28% | %Inh (MUSK): 0% | %Inh (MYLK2): 0% | %Inh (MYLK4): 0% | %Inh (MYLK): 0% | %Inh (MYO3A): 0%

Cc1cccc(-c2nc(-c3ccc(S(C)(=O)=O)cc3)sc2-c2ccncc2)c1
%Inh (MKK7): 20% | %Inh (MKNK1): 0% | %Inh (MKNK2): 13% | %Inh (MLCK): 0% | %Inh (MLK1): 0% | %Inh (MLK2): 33% | %Inh (MLK3): 27% | %Inh (MRCKA): 0% | %Inh (MRCKB): 0% | %Inh (MST1R): 23% | %Inh (MST1): 5% | %Inh (MST2): 0% | %Inh (MST3): 5% | %Inh (MST4): 0% | %Inh (MTOR): 0% | %Inh (MUSK): 0% | %Inh (MYLK2): 0% | %Inh (MYLK4): 0% | %Inh (MYLK): 6% | %Inh (MYO3A): 7%

Cn1cc(-c2ccc3c(c2)CCN3C(=O)Cc2ccccc2Cl)c2c(N)ncnc21 [GSK2608885]
%Inh (MKK7): 0% | %Inh (MKNK1): 7% | %Inh (MKNK2): 0% | %Inh (MLCK): 22% | %Inh (MLK1): 32% | %Inh (MLK2): 0% | %Inh (MLK3): 45% | %Inh (MRCKA): 84% | %Inh (MRCKB): 92.2% | %Inh (MST1R): 100% | %Inh (MST1): 95.3% | %Inh (MST2): 64% | %Inh (MST3): 30% | %Inh (MST4): 13% | %Inh (MTOR): 8% | %Inh (MUSK): 29% | %Inh (MYLK2): 8% | %Inh (MYLK4): 2% | %Inh (MYLK): 12% | %Inh (MYO3A): 34%

Fc1ccc(-c2ncn(CCCN3CCOCC3)c2-c2cccnc2)cc1 [SB-211743]
%Inh (MKK7): 8% | %Inh (MKNK1): 0% | %Inh (MKNK2): 0% | %Inh (MLCK): 0% | %Inh (MLK1): 0% | %Inh (MLK2): 39% | %Inh (MLK3): 17% | %Inh (MRCKA): 0% | %Inh (MRCKB): 19% | %Inh (MST1R): 0% | %Inh (MST1): 12% | %Inh (MST2): 40% | %Inh (MST3): 0% | %Inh (MST4): 0% | %Inh (MTOR): 0% | %Inh (MUSK): 20% | %Inh (MYLK2): 1% | %Inh (MYLK4): 0% | %Inh (MYLK): 0% | %Inh (MYO3A): 0%

Cl.Cl.Cl.Fc1ccc(-c2ncn(C3CCNCC3)c2-c2ccnc(Nc3ccccc3)n2)cc1 [SB-238039]
%Inh (MKK7; 1 µM): 23% and 0% | %Inh (MKNK1): 0% | %Inh (MKNK2; 1 µM): 0% and 29% | %Inh (MLCK): 0% | %Inh (MLK1): 0% | %Inh (MLK2; 1 µM): 40% and 6% | %Inh (MLK3): 0% | %Inh (MRCKA; 1 µM): 90.3% and 71% | %Inh (MRCKB; 1 µM): 75% and 92.8% | %Inh (MST1R; 1 µM): 0% and 40% | %Inh (MST1; 1 µM): 82% and 69% | %Inh (MST2): 0% | %Inh (MST3; 1 µM): 12% and 46% | %Inh (MST4; 1 µM): 44% and 0% | %Inh (MTOR; 1 µM): 22% and 0% | %Inh (MUSK): 0% | %Inh (MYLK2; 1 µM): 43% and 30% | %Inh (MYLK4; 1 µM): 6% and 0% | %Inh (MYLK; 1 µM): 0% and 22% | %Inh (MYO3A; 1 µM): 4% and 10%

CSc1ccc(-c2cc3ncnc(SCC(=O)O)c3s2)cc1
%Inh (MKK7): 0% | %Inh (MKNK1): 0% | %Inh (MKNK2): 0% | %Inh (MLCK): 3% | %Inh (MLK1): 0% | %Inh (MLK2): 24% | %Inh (MLK3): 0% | %Inh (MRCKA): 8% | %Inh (MRCKB): 34% | %Inh (MST1R): 36% | %Inh (MST1): 13% | %Inh (MST2): 20% | %Inh (MST3): 22% | %Inh (MST4): 7% | %Inh (MTOR): 36% | %Inh (MUSK): 0% | %Inh (MYLK2): 0% | %Inh (MYLK4): 9% | %Inh (MYLK): 0% | %Inh (MYO3A): 0%

[2H]C([2H])(c1cccc(C(F)(F)F)c1C)n1ccn2c(=O)nc(N3CCOCC3)cc12 [GSK2336394]
%Inh (MKK7): 14% | %Inh (MKNK1): 3% | %Inh (MKNK2): 6% | %Inh (MLCK): 3% | %Inh (MLK1): 0% | %Inh (MLK2): 0% | %Inh (MLK3): 21% | %Inh (MRCKA): 23% | %Inh (MRCKB): 0% | %Inh (MST1R): 33% | %Inh (MST1): 2% | %Inh (MST2): 0% | %Inh (MST3): 11% | %Inh (MST4): 0% | %Inh (MTOR): 18% | %Inh (MUSK): 8% | %Inh (MYLK2): 0% | %Inh (MYLK4): 0% | %Inh (MYLK): 12% | %Inh (MYO3A): 4%

Cc1c(Cn2c(C)nn3c(=O)cc(N4CCOC(C)C4)nc23)cccc1C(F)(F)F (centres unmarked) [GSK2344444]
%Inh (MKK7): 0% | %Inh (MKNK1): 0% | %Inh (MKNK2): 7% | %Inh (MLCK): 2% | %Inh (MLK1): 0% | %Inh (MLK2): 0% | %Inh (MLK3): 13% | %Inh (MRCKA): 0% | %Inh (MRCKB): 0% | %Inh (MST1R): 28% | %Inh (MST1): 0% | %Inh (MST2): 0% | %Inh (MST3): 2% | %Inh (MST4): 0% | %Inh (MTOR): 28% | %Inh (MUSK): 0% | %Inh (MYLK2): 8% | %Inh (MYLK4): 1% | %Inh (MYLK): 0% | %Inh (MYO3A): 7%
